High-throughput results as filed in PubChem.
CDC25B CDK2 inh: primary biochemical HTRF screen for blockers of M-phase inducer phosphatase 2 binding to CDK2/cyclin A | P30305+P24941 | HTRF CDC25B-CDK2/CyclinA binding, anti-His/anti-Flag; hits give high values | z-score (concentration not given with the values) | 94,000 compounds, 0.72% hits; in the data active = z-score above about 3.2
TAR Tat displ: TAR RNA-Tat peptide displacers, HIV-1, primary screen, biochemical, FRET, FAM/TAMRA-labeled Tat | HIV-1 TAR RNA, Tat peptide displacement FRET; hits give high values | z-score (no concentration beside the values) | 100,000 compounds, 0.6% hits | AID 1259389, 2018; active = z-score of 3 or more in at least 2 runs
* marks the source's active call; other numbers are inactive results; x = no result given. Only some compounds are listed: those with a hit (about 0.9% of all), similar ones and a draw of the others.

SMILES	CDC25B CDK2 inh	TAR Tat displ
Cc1csc2nc(COc3ccccc3)cc(=O)n12	-1.2	-0.35
C=CCc1ccc(OCCCSc2nc3ccccc3[nH]2)c(OC)c1	0.75	-0.49
CCCCN(C)CCNS(=O)(=O)c1cc(Br)cc2c1N(C(=O)CC)CC2	0.85	x
CC1CCC(NC(=O)C2(C)Cn3c(ccc3-c3ccco3)C(=O)N2Cc2cccs2)CC1 (stereo not drawn)	x	0.47
N#CC1=C2SCN(C3CCCCC3)CN2C(=O)CC1c1cccc2ccccc12 (stereo not drawn)	4.2*	0.13
O=C1C2C3C=CC(C3)C2C(=O)N1c1ccc(N2C(=O)C3C4CCC(C4)C3C2=O)cc1 (stereo not drawn)	0.64	x
O=C(Nc1ccccc1Cl)c1cnn2c1NC(c1ccco1)CC2C(F)(F)F (stereo not drawn)	x	-16
CCSc1ncc2c(=O)n(CC(=O)NCc3ccc4c(c3)OCO4)cnc2n1	x	13*
CN1C(=O)c2cc(C(=O)N3CCOCC3)nn2CC1(C)C(=O)NC1CCCC1 (stereo not drawn)	x	-1
COc1ccc(C2=NN3C(C2)c2ccccc2OC3c2ccncc2)cc1OC (stereo not drawn)	-0.92	-0.61
O=[N+]([O-])c1c(Nc2ccc(Cl)cc2)ncnc1Nc1ccc(Cl)cc1	-1.2	x
Cc1nc(-c2csc(S(=O)(=O)N3CCN(C(=O)c4ccco4)CC3)c2)no1	x	-0.02
CC1CCC(NC(=O)C2(C)Cn3c(cc4occc43)C(=O)N2C2CCCCC2)CC1 (stereo not drawn)	x	5.4*
CCN(CC)CCNc1cc(C)nc(C)n1	0.43	0.81
Cc1ccc(C)n1-c1ccc(SCC(=O)O)cc1	0.36	27*
O=S(=O)(NC1CCCCC1Nc1ccc(F)cc1)c1ccccc1 (stereo not drawn)	8.6*	2.9
N#CC1=C2SCN(Cc3ccco3)CN2C(=O)CC1c1cccs1 (stereo not drawn)	2.5	1.2
CCCCC(=O)Nc1ccc2nc(NS(C)(=O)=O)sc2c1	x	-0.5
CC1(C(=O)NC2CCCCC2)Cn2c(cc3occc32)C(=O)N1C1CCCCC1 (stereo not drawn)	x	2.2
CC(=O)Oc1ccc2ccccc2c1-c1c(OC(C)=O)ccc2ccccc12	-2	-0.52
Nc1ccc(O)c(C(=O)O)c1	x	21*
CC(C)OC(=O)C(C(=O)C(F)(F)F)c1cc(NS(=O)(=O)c2ccc(F)cc2)c2ccccc2c1O (stereo not drawn)	2.4	x
CCOC(=O)c1nn(-c2ccc(OC)cc2)c(=O)c2c(NC(=O)C3CCCC3)scc12	-1.4	x
O=C1C=C(NCc2ccco2)CC(c2ccccc2)C1 (stereo not drawn)	-1.2	0.24
O=C(NCc1ccccc1)C1=Cc2cc(Br)ccc2OC=C1	0.43	1.6
SMILES	CDC25B CDK2 inh	TAR Tat displ
CCCC(=O)OCc1cnc(C)c2oc(=O)c(-c3nc(-c4ccc(Cl)cc4)no3)cc12	x	-2.6
Fc1ccc(NCc2ccncc2)cc1	15*	1.1
CSc1ccc(C(Nc2ccccn2)c2oc(CO)cc(=O)c2O)cc1 (stereo not drawn)	0.12	x
Cc1cc(C)c(NC(=O)C(C)n2sc3ccccc3c2=O)c(C)c1 (stereo not drawn)	-0.11	2.1
C[C@](N)(Cc1ccc(O)c(O)c1)C(=O)O	0.01	26*
CSc1ccc(C(=O)Nc2nc(-c3nc4ccccc4s3)cs2)cc1	x	0.63
Cc1nc(-c2ccc(S(=O)(=O)N3CCN(c4ccccn4)CC3)cc2)co1	x	0.27
COCCCNc1nc(NCc2ccccc2)c2cnn(C)c2n1	x	0.91
COc1cc(-c2oc3cc(O)cc(O)c3c(=O)c2O)ccc1O	x	1.8
O=C(CSc1nc2ccccc2c(=O)[nH]1)N1CCc2ccccc21	x	14*
Cc1ccc(/C=c2/sc3n(c2=O)C(N)=C(C#N)C(c2ccc(C)o2)C=3C#N)o1 (stereo not drawn)	6.6*	x
O=C1CC(c2nc3ccccc3n2CCN2CCOCC2)CN1c1cccc(Cl)c1 (stereo not drawn)	0	0.67
C=CCNC(=S)NCc1ccc(-c2csnn2)cc1	-0.14	x
CC1CN(Cc2c(O)ccc3c(=O)c(-c4ccccc4)c(C(F)(F)F)oc23)CC(C)O1 (stereo not drawn)	0.01	0.4
Cc1cc(O)c2c(c1)C(=O)c1cc(O)cc(O)c1C2=O	-1.2	1.9
Cc1csc2nc(CN(C)c3ccccc3)cc(=O)n12	x	4.5*
O=C(Nc1sc2c(c1C(=O)NCc1ccco1)CCC2)c1csnn1	-0.63	9.3*
O=C(NC1CCSC1=O)c1cccc(C(=O)NC2CCSC2=O)c1 (stereo not drawn)	-0.45	26*
Cc1nnc2c(Nc3ccc(N(C)C)cc3)nc3ccccc3n12	0.17	0.85
N#Cc1c(-c2cccnc2)cc(-c2ccc(F)cc2)nc1N	-2.4	0.76
Cc1nnc(N2CCCC(C(=O)N3CCCC3)C2)c2nn(-c3ccc(Cl)cc3)c(C)c12 (stereo not drawn)	x	-0.08
CN(CCCNC(=O)C1CCCN(c2nn3c(=O)c4c(nc3s2)CCCC4)C1)c1ccccc1 (stereo not drawn)	x	3.6
Cc1ccc(-n2ccn3c(=O)[nH]nc3c2=O)cc1F	-0.94	2
Oc1ccc(-c2nc(-c3ccccc3)c(-c3ccc(O)cc3)[nH]2)cc1	-1.4	-1.7
CC(C)CNc1cc(N2CCOCC2)c2noc3c2c1C(=O)c1ccccc1-3	9.2*	-3.7
SMILES	CDC25B CDK2 inh	TAR Tat displ
Cc1cc(NCc2ccc3c(c2)OCO3)n2nc(-c3ccco3)nc2n1	x	-1.3
CCC(C)NC(=O)C1=CC(c2ccc(F)cc2)=NS(=O)(=O)N1C (stereo not drawn)	-2.2	3.8*
O=c1c(O)cccc2cc(O)c(O)c(O)c12	x	30*
Cc1ccc2c(c1)N(C)/C(=C/c1sc3ccccc3[n+]1CCO)S2	-1.9	4.3*
CCCCNCc1ccc2c(c1)n(C)c(=O)n2C	-0.37	-0.51
COc1cc(-c2coc3cc(OC)c(OC)c(OC)c3c2=O)cc(OC)c1OC	x	3.2
COc1cc(C2CC(=O)Nc3nc(N)[nH]c(=O)c32)ccc1O (stereo not drawn)	-1.9	-1.2
CCC1CCCCN1CCCNC(=O)Cn1nc(C)n2cccc2c1=O (stereo not drawn)	-1.7	2.4
CC1(C)C(=O)N(CC(=O)Nc2nccs2)c2ccc(S(=O)(=O)N3CCCC3)cc21	x	-0.49
CCn1c(=O)/c(=C2\Sc3ccccc3N2C)s/c1=C\c1cccc[n+]1C	x	1
CC(=O)N1N=C(c2cccc(Br)c2)OC1Cn1nc(C)cc1C (stereo not drawn)	x	1.1
CCc1c(C)nc2nc(-c3ccco3)[nH]n2c1=O	-0.34	-0.83
O=C(O)C1C2CC=CC2c2cc(Br)cc3c2N1CC1CC=CC31 (stereo not drawn)	4.9*	20*
CCOc1ccc(N2CSC3=C(C#N)C(c4cccs4)CC(=O)N3C2)cc1 (stereo not drawn)	4*	-1.7
CCOC(=O)c1c(C)n(CC)c2ccc(OC(=O)COc3ccccc3F)cc12	0.15	x
O=C1C[C@@H](c2ccc(O)c(O)c2)Oc2cc(O[C@H]3O[C@@H](CO)[C@H](O)[C@@H](O)[C@@H]3O)cc(O)c21	x	3.2
Cc1nc(-c2nnc(NC(=O)c3ccc4c(c3)OCO4)o2)c(C)s1	-1.6	0.55
Cc1nc(N2CCCC(C(=O)NC3CC3)C2)c2c(C)noc2n1 (stereo not drawn)	x	11*
CCn1cc2nc(SCc3ccccc3)n(Cc3ccccc3)c(=O)c2n1	x	0.68
Cc1ccc2[nH]c(=O)c(-c3noc(-c4ccco4)n3)cc2c1	10*	28*
CCSc1nnc(NC(=O)c2cc(=O)c3cc(Cl)ccc3o2)s1	-0.47	2
CC(C)Nc1cc(N2CCN(C(=O)c3ccco3)CC2)c2noc3c2c1C(=O)c1ccccc1-3	0.59	5.6*
Cc1nc(-c2cccs2)c(CC(=O)Nc2ccc(N3CCCC3)cc2)s1	12*	-0.42
CCCc1cc(=O)n2nc(N3CCC(C(=O)Nc4nnc(CC)s4)CC3)sc2n1	-0.62	1.6
COc1ccc(C2CC(=O)Nc3nc(SCc4ccccc4)[nH]c(=O)c32)cc1Br (stereo not drawn)	-0.72	0.73
COc1cc2nc(Nc3ccc(C)c(C)c3)nc(N)c2cc1OC	9.3*	1.3
